Measured values taken from paper PMC7862700, “An all-to-all approach to the identification of sequence-specific readers for epigenetic DNA modifications on cytosine”.

Legend:
Assay in all cases: DAPPL (digital affinity profiling via proximity ligation, sequencing); 10 mM Tris-HCl pH 7.5, 50 mM NaCl, 1 mM DTT, 4% glycerol, room temperature, 30 min; GST-TFs on glutathione beads, 16-mer random dsDNA library, 0.1% formaldehyde crosslink after washing; high values mean tight binding
Conditions in all cases: protein: recombinant; tags: N-terminal GST; dsDNA, one strand shown
FLI1 = molecular target: T1, FLI1 (Homo sapiens, UniProt Q01543 1-452)
T1 sequence: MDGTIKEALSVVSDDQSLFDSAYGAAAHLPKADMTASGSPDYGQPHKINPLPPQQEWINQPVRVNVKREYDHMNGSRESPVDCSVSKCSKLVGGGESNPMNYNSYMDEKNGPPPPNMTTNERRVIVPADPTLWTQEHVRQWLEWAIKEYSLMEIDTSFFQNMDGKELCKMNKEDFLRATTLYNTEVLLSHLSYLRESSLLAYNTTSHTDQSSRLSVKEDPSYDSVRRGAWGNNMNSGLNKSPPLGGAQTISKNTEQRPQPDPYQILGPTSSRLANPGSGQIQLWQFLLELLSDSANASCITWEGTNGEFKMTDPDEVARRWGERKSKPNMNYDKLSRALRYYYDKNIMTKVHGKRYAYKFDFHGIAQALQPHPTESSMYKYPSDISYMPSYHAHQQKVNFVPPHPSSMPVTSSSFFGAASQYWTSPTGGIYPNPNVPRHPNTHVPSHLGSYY
Summary of the method: (§1)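 Binding signal is defined as a hexamer's read frequency for one factor over its frequency for the tag-only sample. To obtain reads, GST-fused human transcription factors were expressed in yeast, captured on glutathione beads, barcoded with DNA and pooled with that sample. Pools met 200 nmole of a 16-mer random double-stranded DNA library in Tris/NaCl/DTT/glycerol buffer for 30 min at room temperature before washing, 0.1% formaldehyde crosslinking, proximity ligation (BsaI/T4 ligase, 1 h, 37 °C), PCR and Illumina NextSeq500 sequencing.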

ELK1 = molecular target: T2, ELK1 (Homo sapiens, UniProt P19419 1-428)
T2 sequence: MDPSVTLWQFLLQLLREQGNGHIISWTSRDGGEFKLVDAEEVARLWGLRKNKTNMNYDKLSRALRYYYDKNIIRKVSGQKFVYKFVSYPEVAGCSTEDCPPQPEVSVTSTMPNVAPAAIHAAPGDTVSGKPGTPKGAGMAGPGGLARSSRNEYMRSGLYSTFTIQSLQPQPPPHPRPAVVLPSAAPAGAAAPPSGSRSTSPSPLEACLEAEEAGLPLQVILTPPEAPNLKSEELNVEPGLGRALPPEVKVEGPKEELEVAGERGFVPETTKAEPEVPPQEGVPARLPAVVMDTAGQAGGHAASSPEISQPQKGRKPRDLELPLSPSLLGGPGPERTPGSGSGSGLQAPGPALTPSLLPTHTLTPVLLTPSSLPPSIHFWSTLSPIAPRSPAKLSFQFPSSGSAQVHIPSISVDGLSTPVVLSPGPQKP
Summary of the method: as §1

GABPA = molecular target: T3, GABPA (Homo sapiens, UniProt Q06546 1-454)
T3 sequence: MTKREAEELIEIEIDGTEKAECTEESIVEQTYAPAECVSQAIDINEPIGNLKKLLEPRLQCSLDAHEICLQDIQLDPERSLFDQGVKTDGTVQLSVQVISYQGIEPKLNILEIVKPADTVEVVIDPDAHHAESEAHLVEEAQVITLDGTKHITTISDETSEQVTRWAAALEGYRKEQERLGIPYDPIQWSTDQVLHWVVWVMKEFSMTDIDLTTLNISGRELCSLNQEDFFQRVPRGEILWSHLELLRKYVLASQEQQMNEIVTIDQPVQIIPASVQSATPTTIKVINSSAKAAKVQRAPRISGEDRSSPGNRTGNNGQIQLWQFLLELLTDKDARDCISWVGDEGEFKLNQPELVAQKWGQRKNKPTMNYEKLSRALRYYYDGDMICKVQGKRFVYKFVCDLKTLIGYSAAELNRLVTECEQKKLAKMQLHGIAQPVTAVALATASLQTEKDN
Summary of the method: as §1

ERG = molecular target: T4, ERG (Homo sapiens, UniProt P11308 1-479)
T4 sequence: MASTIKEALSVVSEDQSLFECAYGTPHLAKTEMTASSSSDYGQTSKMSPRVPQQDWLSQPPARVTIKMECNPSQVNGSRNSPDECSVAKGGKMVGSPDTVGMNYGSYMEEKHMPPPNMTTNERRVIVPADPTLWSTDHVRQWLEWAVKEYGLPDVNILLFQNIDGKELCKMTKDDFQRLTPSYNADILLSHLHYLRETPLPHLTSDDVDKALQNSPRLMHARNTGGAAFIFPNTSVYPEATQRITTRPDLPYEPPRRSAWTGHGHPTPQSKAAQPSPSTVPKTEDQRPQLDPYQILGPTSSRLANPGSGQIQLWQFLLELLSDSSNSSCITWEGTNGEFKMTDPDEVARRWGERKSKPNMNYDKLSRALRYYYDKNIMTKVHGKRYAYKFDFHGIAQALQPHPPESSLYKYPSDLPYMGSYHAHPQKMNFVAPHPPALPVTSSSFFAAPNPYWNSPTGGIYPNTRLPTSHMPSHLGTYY
Summary of the method: as §1

ELF1 = ELF1 (Homo sapiens, UniProt P32519 1-619)
Summary of the method: as §1

EHF = molecular target: T5, EHF (Homo sapiens, UniProt Q9NZC4 1-300)
T5 sequence: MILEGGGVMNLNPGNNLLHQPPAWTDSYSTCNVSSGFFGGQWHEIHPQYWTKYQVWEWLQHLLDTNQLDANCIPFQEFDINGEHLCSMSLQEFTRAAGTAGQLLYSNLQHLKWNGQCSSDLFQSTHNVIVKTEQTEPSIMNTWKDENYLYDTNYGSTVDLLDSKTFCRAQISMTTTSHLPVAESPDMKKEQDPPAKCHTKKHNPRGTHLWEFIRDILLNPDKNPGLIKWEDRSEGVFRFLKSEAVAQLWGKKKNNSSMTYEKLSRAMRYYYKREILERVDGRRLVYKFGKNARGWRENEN
Summary of the method: as §1

SPI1 = SPI1 (Homo sapiens, UniProt P17947 1-270)
Summary of the method: as §1

SPIB = SPIB (Homo sapiens, UniProt Q01892 1-262)
Summary of the method: as §1

ELK3 = molecular target: T6, ELK3 (Homo sapiens, UniProt P41970 1-407)
T6 sequence: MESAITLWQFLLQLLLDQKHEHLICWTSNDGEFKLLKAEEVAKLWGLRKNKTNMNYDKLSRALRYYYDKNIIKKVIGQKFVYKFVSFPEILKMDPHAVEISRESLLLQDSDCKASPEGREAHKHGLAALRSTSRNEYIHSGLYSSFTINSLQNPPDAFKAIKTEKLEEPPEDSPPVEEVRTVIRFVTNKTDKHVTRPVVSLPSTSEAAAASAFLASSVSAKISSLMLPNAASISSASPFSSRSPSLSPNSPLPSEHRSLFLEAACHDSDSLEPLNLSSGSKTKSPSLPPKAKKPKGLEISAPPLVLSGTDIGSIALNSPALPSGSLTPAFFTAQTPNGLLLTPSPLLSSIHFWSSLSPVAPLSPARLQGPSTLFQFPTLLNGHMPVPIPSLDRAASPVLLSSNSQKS
Summary of the method: as §1

FEV = molecular target: T7, FEV (Homo sapiens, UniProt Q99581 1-238)
T7 sequence: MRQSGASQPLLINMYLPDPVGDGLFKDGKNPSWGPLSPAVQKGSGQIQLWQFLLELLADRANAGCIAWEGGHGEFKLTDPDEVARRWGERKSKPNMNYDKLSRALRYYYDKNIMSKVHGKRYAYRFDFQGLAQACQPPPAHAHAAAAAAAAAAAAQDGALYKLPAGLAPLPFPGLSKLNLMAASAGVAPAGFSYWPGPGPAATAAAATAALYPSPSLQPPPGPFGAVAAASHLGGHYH
Summary of the method: as §1

ETV5 = ETV5 (Homo sapiens, UniProt P41161 1-510)
Summary of the method: as §1

SPIC = molecular target: T8, SPIC (Homo sapiens, UniProt Q8N5J4 1-248)
T8 sequence: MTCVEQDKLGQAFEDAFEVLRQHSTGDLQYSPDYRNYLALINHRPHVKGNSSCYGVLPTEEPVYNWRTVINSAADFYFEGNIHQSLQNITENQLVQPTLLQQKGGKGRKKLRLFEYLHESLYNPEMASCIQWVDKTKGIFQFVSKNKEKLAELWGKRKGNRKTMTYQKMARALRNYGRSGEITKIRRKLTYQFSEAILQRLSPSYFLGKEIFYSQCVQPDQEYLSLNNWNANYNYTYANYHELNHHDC
Summary of the method: as §1

ELF4 = ELF4 (Homo sapiens, UniProt Q99607 1-663)
Summary of the method: as §1

ELK4 = molecular target: T9, ELK4 (Homo sapiens, UniProt P28324-2 1-405)
T9 sequence: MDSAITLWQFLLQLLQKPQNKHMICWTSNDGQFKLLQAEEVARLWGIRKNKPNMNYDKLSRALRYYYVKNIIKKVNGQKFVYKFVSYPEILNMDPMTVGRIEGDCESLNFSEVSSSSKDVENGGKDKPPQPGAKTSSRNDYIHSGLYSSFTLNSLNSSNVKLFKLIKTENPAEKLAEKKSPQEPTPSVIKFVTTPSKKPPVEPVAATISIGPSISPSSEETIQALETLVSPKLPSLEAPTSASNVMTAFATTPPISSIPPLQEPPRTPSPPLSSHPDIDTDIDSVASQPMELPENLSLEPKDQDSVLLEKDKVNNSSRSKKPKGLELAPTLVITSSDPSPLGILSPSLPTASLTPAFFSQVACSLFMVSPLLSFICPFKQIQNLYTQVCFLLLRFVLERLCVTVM
Summary of the method: as §1

ETV2 = molecular target: T10, ETV2 (Homo sapiens, UniProt O00321 1-342)
T10 sequence: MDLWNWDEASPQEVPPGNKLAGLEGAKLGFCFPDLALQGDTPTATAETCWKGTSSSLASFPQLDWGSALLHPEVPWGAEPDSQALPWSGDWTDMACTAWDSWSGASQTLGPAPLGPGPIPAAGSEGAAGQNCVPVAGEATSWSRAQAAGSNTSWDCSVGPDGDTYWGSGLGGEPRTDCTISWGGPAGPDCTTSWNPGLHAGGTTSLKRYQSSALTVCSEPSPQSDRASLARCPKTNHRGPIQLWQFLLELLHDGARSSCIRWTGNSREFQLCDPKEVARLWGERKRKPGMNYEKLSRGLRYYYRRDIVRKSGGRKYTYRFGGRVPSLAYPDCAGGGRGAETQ
Summary of the method: as §1

ELF3 = molecular target: T11, ELF3 (Homo sapiens, UniProt P78545 1-371)
T11 sequence: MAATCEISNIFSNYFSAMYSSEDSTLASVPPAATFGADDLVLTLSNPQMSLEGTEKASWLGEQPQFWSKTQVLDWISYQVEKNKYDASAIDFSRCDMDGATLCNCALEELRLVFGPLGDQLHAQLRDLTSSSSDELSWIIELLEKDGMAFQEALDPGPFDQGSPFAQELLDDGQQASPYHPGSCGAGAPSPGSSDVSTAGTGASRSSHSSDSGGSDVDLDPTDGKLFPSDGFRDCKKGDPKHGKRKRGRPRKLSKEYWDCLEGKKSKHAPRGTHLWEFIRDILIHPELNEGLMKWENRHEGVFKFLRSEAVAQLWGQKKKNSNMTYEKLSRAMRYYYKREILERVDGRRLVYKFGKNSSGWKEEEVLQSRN
Summary of the method: as §1

ETV1 = ETV1 (Homo sapiens, UniProt P50549 1-477)
Summary of the method: as §1

ELF4, sequence (Q99607 whole entry): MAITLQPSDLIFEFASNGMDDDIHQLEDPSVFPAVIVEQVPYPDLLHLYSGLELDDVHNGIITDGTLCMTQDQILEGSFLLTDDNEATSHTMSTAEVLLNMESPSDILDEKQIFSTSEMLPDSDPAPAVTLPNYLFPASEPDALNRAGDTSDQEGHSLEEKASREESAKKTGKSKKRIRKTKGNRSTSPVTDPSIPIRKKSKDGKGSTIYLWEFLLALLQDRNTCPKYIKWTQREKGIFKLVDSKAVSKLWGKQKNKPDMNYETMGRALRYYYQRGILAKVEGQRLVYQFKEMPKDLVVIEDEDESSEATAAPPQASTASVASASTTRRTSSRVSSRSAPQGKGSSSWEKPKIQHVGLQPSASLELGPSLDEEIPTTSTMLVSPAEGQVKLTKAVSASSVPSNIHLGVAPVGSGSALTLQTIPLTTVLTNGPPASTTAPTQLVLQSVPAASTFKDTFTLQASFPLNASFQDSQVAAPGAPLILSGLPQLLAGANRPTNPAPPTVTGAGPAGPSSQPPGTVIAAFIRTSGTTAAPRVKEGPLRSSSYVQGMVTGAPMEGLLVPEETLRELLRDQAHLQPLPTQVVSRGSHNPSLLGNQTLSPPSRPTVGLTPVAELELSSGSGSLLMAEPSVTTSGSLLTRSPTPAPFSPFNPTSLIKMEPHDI
SPIB, sequence (Q01892 whole entry): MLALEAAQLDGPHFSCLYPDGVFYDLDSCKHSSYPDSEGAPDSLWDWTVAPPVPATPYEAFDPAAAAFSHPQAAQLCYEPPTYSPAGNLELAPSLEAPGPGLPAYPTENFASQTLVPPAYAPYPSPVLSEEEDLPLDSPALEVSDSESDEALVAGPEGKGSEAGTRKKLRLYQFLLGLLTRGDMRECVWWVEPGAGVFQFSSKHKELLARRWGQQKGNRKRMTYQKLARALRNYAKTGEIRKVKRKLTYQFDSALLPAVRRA
ELF1, sequence (P32519 whole entry): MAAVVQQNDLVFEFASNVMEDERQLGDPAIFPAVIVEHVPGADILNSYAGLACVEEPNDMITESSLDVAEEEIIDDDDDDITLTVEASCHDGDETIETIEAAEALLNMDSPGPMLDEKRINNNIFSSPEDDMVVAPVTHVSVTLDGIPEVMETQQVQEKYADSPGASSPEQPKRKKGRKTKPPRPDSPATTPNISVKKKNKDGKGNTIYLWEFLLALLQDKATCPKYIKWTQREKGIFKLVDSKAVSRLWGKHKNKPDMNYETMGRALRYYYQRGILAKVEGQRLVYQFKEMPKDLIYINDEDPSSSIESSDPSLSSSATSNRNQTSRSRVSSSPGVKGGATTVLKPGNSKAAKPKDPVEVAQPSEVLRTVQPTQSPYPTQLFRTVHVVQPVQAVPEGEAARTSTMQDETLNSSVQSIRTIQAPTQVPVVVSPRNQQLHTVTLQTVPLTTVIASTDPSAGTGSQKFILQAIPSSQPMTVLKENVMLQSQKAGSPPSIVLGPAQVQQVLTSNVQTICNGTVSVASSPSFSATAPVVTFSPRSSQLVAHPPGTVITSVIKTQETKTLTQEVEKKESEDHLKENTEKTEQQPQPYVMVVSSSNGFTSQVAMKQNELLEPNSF
ETV1, sequence (P50549 whole entry): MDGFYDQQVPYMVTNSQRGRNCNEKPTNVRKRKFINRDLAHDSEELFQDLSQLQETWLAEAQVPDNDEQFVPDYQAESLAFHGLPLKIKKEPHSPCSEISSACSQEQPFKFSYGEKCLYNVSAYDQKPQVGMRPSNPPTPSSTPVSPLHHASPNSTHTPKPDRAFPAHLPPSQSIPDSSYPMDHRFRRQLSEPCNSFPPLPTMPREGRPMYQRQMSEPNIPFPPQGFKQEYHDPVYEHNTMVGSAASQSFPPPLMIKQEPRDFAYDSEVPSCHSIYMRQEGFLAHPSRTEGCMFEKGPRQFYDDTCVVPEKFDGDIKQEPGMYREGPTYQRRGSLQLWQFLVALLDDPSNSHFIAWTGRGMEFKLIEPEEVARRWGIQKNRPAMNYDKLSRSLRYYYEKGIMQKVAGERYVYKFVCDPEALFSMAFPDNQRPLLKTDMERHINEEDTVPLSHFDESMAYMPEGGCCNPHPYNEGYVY
ETV5, sequence (P41161 whole entry): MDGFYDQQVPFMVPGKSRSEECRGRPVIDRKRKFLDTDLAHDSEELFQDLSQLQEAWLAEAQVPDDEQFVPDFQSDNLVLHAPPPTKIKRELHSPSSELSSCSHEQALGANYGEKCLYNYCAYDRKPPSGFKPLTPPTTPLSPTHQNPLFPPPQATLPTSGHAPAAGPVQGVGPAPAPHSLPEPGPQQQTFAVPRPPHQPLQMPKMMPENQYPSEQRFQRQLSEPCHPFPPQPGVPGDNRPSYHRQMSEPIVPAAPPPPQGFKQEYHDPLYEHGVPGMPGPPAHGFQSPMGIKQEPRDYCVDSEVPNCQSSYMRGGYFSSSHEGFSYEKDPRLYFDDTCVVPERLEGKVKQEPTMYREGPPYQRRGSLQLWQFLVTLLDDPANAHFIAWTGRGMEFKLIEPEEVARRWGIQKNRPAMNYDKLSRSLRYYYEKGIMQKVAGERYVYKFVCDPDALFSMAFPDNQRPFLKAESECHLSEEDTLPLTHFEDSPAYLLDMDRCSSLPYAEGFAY

Sequence | binding signal (FLI1) | binding signal (ELK1) | binding signal (GABPA) | binding signal (ERG) | binding signal (ELF1) | binding signal (EHF) | binding signal (SPI1) | binding signal (SPIB) | binding signal (ELK3) | binding signal (FEV) | binding signal (ETV5) | binding signal (SPIC) | binding signal (ELF4) | binding signal (ELK4) | binding signal (ETV2) | binding signal (ELF3) | binding signal (ETV1)
CTGACG | 1.19 fold enrichment (6-mer frequency, TF over GST control) | 1.09 fold enrichment (6-mer frequency, TF over GST control) | 1.23 fold enrichment (6-mer frequency, TF over GST control) | 1.06 fold enrichment (6-mer frequency, TF over GST control) | 1.16 fold enrichment (6-mer frequency, TF over GST control) | 1.01 fold enrichment (6-mer frequency, TF over GST control) | 1.06 fold enrichment (6-mer frequency, TF over GST control) | 1.13 fold enrichment (6-mer frequency, TF over GST control) | 1.03 fold enrichment (6-mer frequency, TF over GST control) | 1.11 fold enrichment (6-mer frequency, TF over GST control) | 1.2 fold enrichment (6-mer frequency, TF over GST control) | 1.13 fold enrichment (6-mer frequency, TF over GST control) | 1.06 fold enrichment (6-mer frequency, TF over GST control) | 1.11 fold enrichment (6-mer frequency, TF over GST control) | 1.35 fold enrichment (6-mer frequency, TF over GST control) | 1.05 fold enrichment (6-mer frequency, TF over GST control) | 1.09 fold enrichment (6-mer frequency, TF over GST control)
CACATA | 1.14 fold enrichment (6-mer frequency, TF over GST control) | 1.14 fold enrichment (6-mer frequency, TF over GST control) | 1.11 fold enrichment (6-mer frequency, TF over GST control) | 1.14 fold enrichment (6-mer frequency, TF over GST control) | 1.18 fold enrichment (6-mer frequency, TF over GST control) | 1.13 fold enrichment (6-mer frequency, TF over GST control) | 1.11 fold enrichment (6-mer frequency, TF over GST control) | 1.06 fold enrichment (6-mer frequency, TF over GST control) | 1.17 fold enrichment (6-mer frequency, TF over GST control) | 1.1 fold enrichment (6-mer frequency, TF over GST control) | 1.1 fold enrichment (6-mer frequency, TF over GST control) | 1.07 fold enrichment (6-mer frequency, TF over GST control) | 1.1 fold enrichment (6-mer frequency, TF over GST control) | 1.07 fold enrichment (6-mer frequency, TF over GST control) | 1.18 fold enrichment (6-mer frequency, TF over GST control) | 1.11 fold enrichment (6-mer frequency, TF over GST control) | 1.05 fold enrichment (6-mer frequency, TF over GST control)
